Screens: PubChem BioAssay, Broad Institute
Compounds with a hit are over-represented: about 6.8% of the library has one in this group of screens.
Tcruzi prolif = T. cruzi proliferation inhibition; T. cruzi beta-gal in NIH3T3, GalScreen luminescence, 90 h; inhibition, % at 8.34 µM; 5.9% of 77,000 active; AID 624255;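 active = mean inhibition above about 93%, with at least 55% of replicates each passing it, limit read from the data, passing the limit was not always enough; inconclusive = only one of those two conditions holds; inactive = neither condition holds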
Pf Dd2 inh = P. falciparum Dd2 growth inhibition; AID 1159554; SYBR Green, 72 h; active compounds read low; activity change, % at 10 µM; 2.3% of 94,000 active; in the data active = activity change below about -80%; inconclusive = no clear call, values can overlap the other calls
C diff HTS = inhibitors of Clostridium difficile growth | Clostridium difficile clinical isolate growth, OD600, 24 h; active compounds read low | growth activity, negative = inhibition, % at 16 µg/mL (by protocol) | 0.25% of 86,000 active;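 active = mean growth activity at or below -80% and every replicate also at or below -80%; inconclusive = mean at or below -80% but some replicate above -80%; inactive = mean growth activity above -80%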
Of the large screens only hits and unclear results are named; the others gave an inactive call.

C[C@@H]1CCCCO[C@@H](CN(C)Cc2ccc3c(c2)OCO3)[C@@H](C)CN([C@H](C)CO)C(=O)c2cc(NS(C)(=O)=O)ccc2O1	none
C[C@@H]1CN([C@@H](C)CO)C(=O)c2cc(NC(=O)Nc3ccc4c(c3)OCO4)ccc2O[C@@H]1CN(C)Cc1ccc(C(F)(F)F)cc1	none
COc1ccc(NC(=O)N(C)C[C@H]2Oc3cc(C#CCC(C)C)ccc3S(=O)(=O)N([C@H](C)CO)C[C@H]2C)cc1	Pf Dd2 inh -87.7
COc1ccc(CN(C)C[C@@H]2Oc3c(NC(=O)CCCCCC(=O)Nc4ccccc4N)cccc3C(=O)N([C@H](C)CO)C[C@H]2C)cc1	Pf Dd2 inh -90 (no result: Tcruzi prolif)
C[C@@H]1CN([C@@H](C)CO)S(=O)(=O)c2ccc(C#CCN(C)C)cc2O[C@H]1CN(C)S(=O)(=O)c1cccc(F)c1	none (no result: Tcruzi prolif)
COc1ccc2c3c([nH]c2c1)[C@@H](CO)N(Cc1cccc(F)c1)CC31CCN(C(C)=O)CC1	Pf Dd2 inh -93 (no result: Tcruzi prolif)
CCCC#Cc1ccc2c(c1)O[C@H](CN(C)S(=O)(=O)c1cccc(OC)c1)[C@@H](C)CN([C@@H](C)CO)S2(=O)=O	none (no result: Tcruzi prolif, C diff HTS)
COc1ccc(CN(C)C[C@@H]2OCCCC[C@H](C)Oc3ccc(NC(=O)Nc4ccc5c(c4)OCO5)cc3C(=O)N([C@H](C)CO)C[C@H]2C)cc1	none (no result: C diff HTS)
C[C@H]1CN([C@@H](C)CO)C(=O)c2cccc(NC(=O)CCCCCC(=O)Nc3ccccc3N)c2O[C@@H]1CN(C)C(=O)Nc1ccc(C(F)(F)F)cc1	Pf Dd2 inh -82 (no result: Tcruzi prolif)
C[C@H]1CN([C@@H](C)CO)S(=O)(=O)c2ccc(C#CC3CC3)cc2O[C@H]1CN(C)C(=O)Cc1ccncc1	none
CCCC#Cc1cnc2c(c1)C(=O)N([C@H](C)CO)C[C@H](C)[C@@H](CN(C)C(=O)C1CC1)O2	none
Cc1noc(C)c1S(=O)(=O)N(C)C[C@H]1Oc2c(NS(=O)(=O)c3cn(C)cn3)cccc2C(=O)N([C@@H](C)CO)C[C@@H]1C	none
C[C@@H]1CCCCO[C@@H](CN(C)C(=O)C2CCCCC2)[C@H](C)CN([C@H](C)CO)C(=O)c2cc(NC(=O)Nc3ccc4c(c3)OCO4)ccc2O1	Tcruzi prolif 107
COCC#Cc1ccc2c(c1)O[C@H](CN(C)S(=O)(=O)c1cccc(OC)c1)[C@H](C)CN([C@H](C)CO)S2(=O)=O	none
Cc1noc(C)c1S(=O)(=O)N(C)C[C@H]1OCCCC[C@H](C)Oc2ccc(NC(=O)Nc3ccc4c(c3)OCO4)cc2C(=O)N([C@H](C)CO)C[C@@H]1C	none
Cc1noc(C)c1S(=O)(=O)Nc1ccc2c(c1)C(=O)N([C@H](C)CO)C[C@H](C)[C@H](CN(C)S(=O)(=O)c1ccc(Cl)cc1)OCCCC[C@@H](C)O2	none
C[C@@H]1CN([C@@H](C)CO)C(=O)c2cccc(NC(=O)c3ccc(-c4nccs4)cc3)c2O[C@H]1CN(C)C(=O)Nc1ccc2c(c1)OCO2	none (no result: C diff HTS)
C[C@@H]1CN([C@@H](C)CO)C(=O)c2cccc(NC(=O)C3CCOCC3)c2O[C@H]1CN(C)Cc1ccc(-c2ccccc2)cc1	Pf Dd2 inh -84
C[C@@H]1CCCCO[C@@H](CN(C)Cc2ccncc2)[C@H](C)CN([C@H](C)CO)C(=O)c2cc(NC(=O)Nc3ccccc3)ccc2O1	none
Cc1noc(C)c1S(=O)(=O)N(C)C[C@H]1OCCCC[C@H](C)Oc2ccc(NC(=O)Nc3ccc(C(F)(F)F)cc3)cc2C(=O)N([C@H](C)CO)C[C@@H]1C	Tcruzi prolif 102
COc1cccc(NC(=O)N2[C@@H](CO)[C@@H](c3ccccc3)[C@@H]2CNC(C)C)c1	Pf Dd2 inh -89.3
Cc1ccc(-c2ccc([C@H]3[C@H]4CN(S(=O)(=O)c5ccccc5C)CCCCN4[C@H]3CO)cc2)cc1	none
CO[C@H]1CN(C)C(=O)c2cc(NC(=O)C3CC3)ccc2OC[C@@H](C)N(Cc2cc(F)ccc2F)C[C@@H]1C	none (no result: C diff HTS)
COc1ccc(NC(=O)N(C)C[C@H]2Oc3c(NC(=O)CCCCCC(=O)Nc4ccccc4N)cccc3C(=O)N([C@H](C)CO)C[C@H]2C)cc1	Pf Dd2 inh -87 (no result: Tcruzi prolif)
COc1ccc2c3c([nH]c2c1)[C@@H](CO)N(Cc1ccncc1)CC31CCN(Cc2ccc(-c3ccccn3)cc2)CC1	Pf Dd2 inh -90.8 (no result: Tcruzi prolif)
COc1ccc2c3c([nH]c2c1)[C@H](CO)N(Cc1ccccc1)CC31CCN(CC2CC2)CC1	Pf Dd2 inh -93 (no result: Tcruzi prolif)
C[C@@H]1CN([C@H](C)CO)S(=O)(=O)c2ccc(C#CC3CC3)cc2O[C@H]1CN(C)C(=O)Nc1cc(F)ccc1F	none (no result: C diff HTS)
COc1ccc(CN(C)C[C@H]2OCCCC[C@@H](C)Oc3ccc(NS(=O)(=O)c4ccc(Cl)cc4)cc3C(=O)N([C@@H](C)CO)C[C@@H]2C)cc1	none
C[C@@H]1CN([C@@H](C)CO)S(=O)(=O)c2ccc(C#Cc3ccccc3F)cc2O[C@@H]1CN(C)C(=O)Cc1ccncc1	none (no result: Tcruzi prolif)
COc1ccc(C#Cc2cnc3c(c2)C(=O)N([C@H](C)CO)C[C@H](C)[C@H](CN(C)C(=O)Nc2cccc4ccccc24)O3)cc1OC	none (no result: Tcruzi prolif)
O=C(C1CCOCC1)N1CC(=O)N2[C@@H](CO)[C@@H](c3ccc(C#CC4CC4)cc3)[C@@H]2C1	none (no result: Tcruzi prolif)
O=C(c1cnccn1)N1CC(=O)N2[C@@H](CO)[C@@H](c3ccc(C#CC4CC4)cc3)[C@@H]2C1	none (no result: Tcruzi prolif)
